Rows were chosen to be rich in hits. Some 19% of all compounds tested hit in one or more screens of this group.
ELG1 DNA repair: qHTS screen for small molecules that inhibit ELG1-dependent DNA repair in human embryonic kidney (HEK293T) cells expressing luciferase-tagged ELG1; HEK293T ELG1-luciferase reporter, luminescence, 16 h; DNA damage induced by 5-fluorouridine; Potency, µM (top dose mostly 46.1 µM), without a hit: at the top dose activity change, negative = inhibition, usual class: inhibitors; actives 2.3% (n = 330,000); note: potency is the fitted concentration of half-maximal effect; nearly all actives have a fitted effect of over 55% in size
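HEK293T cells expressing luciferase-tagged ELG1 (2,000/well) received 5-Fluorouridine plus compound or DMSO for 16 hr at 37 °C. Luciferase was read by ONE-Glo luminescence after 30 min at room temperature.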
DT40 TDP1 no CPT: qHTS for Inhibitors of human tyrosyl-DNA phosphodiesterase 1 (TDP1): qHTS in cells in absence of CPT. DT40 Tdp1-/- hTDP1 cells, no CPT, ATP luminescence, 48 h. Potency, µM (series often up to 46.2 µM), inactives show at the top dose activity change, negative = growth inhibition, usual class: inhibitors. actives 15% (n = 420,000); note: potency is the fitted concentration of half-maximal effect; nearly all actives have a fitted effect of over 55% in size
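Camptothecin absent (DMSO only). Human TDP1-complemented DT40 knockout cells, 400 cells/well, 37 °C for minimum 48 hr; ATP measured via CellTiter-Glo, 30 min dark incubation, luminescence.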
IL-1B inflam inh: qHTS for Inhibitors of Inflammasome Signaling: IL-1-beta AlphaLISA Primary Screen; THP-1 LPS/ATP IL-1B secretion, AlphaLISA, 16 h; stronger effect = lower value; activity change, % at 57.5 µM; actives 4.7% (n = 360,000); AID 743279, 2014; in the data active = activity change below about -50%; inconclusive = mostly about -30% to -49%
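Secreted IL-1B measured by AlphaLISA bead assay after 16 h compound exposure of THP-1 cells; compounds (final up to 57.5 uM) added 1 h before LPS (250 ng/mL) and ATP (1.25 mM) stimulation; lower signal means less secretion.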
TDP1 cell CPT: qHTS for Inhibitors of human tyrosyl-DNA phosphodiesterase 1 (TDP1): qHTS in cells in presence of CPT; chicken DT40 Tdp1-/-;hTDP1 cells + 20 nM CPT, ATP luminescence, 48 h; Potency, µM (series often up to 46.2 µM), without a hit: at the top dose activity change, negative = growth inhibition, hits mostly inhibitors; actives 12% (n = 420,000); AID 686979, 2013; note: potency is the fitted concentration of half-maximal effect; nearly all actives have a fitted effect of over 55% in size
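Cell growth measured by CellTiter-Glo luminescence after a minimum 48 h, 37 C compound exposure with 20 nM CPT in Tdp1-knockout DT40 cells stably expressing hTDP1, seeded 400/well; qHTS titration format.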
HT1080NT lethal: qHTS for induction of synthetic lethality in tumor cells producing 2HG: qHTS for the HT-1080-NT fibrosarcoma cell line | HT-1080-NT fibrosarcoma viability, CellTiter-Glo ATP luminescence, 48 h | Potency, µM (doses to about 46.1 µM), without a hit: top-dose activity, negative = less viability, most hits filed as cytotoxic | actives 1.6% (n = 360,000) | AID 686970, 2013;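 note: NT is the 2HG producing partner of a matched IDH1 knockdown line; potency is the fitted concentration of half-maximal effect; 0% = DMSO-treated cells and -100% = media-only wells without cells; nearly all actives have a fitted effect of over 55% in size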
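Read-out is CellTiter-Glo luminescence after 10 minutes at room temperature, following 48 hours' compound treatment of HT-1080-NT cells (750 cells/well, RPMI, 5% FBS, 37 degrees C).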
HT1080 IDH1KD tx: qHTS for induction of synthetic lethality in tumor cells producing 2HG: qHTS for the HT-1080-IDH1KD cell line; actives 2% (n = 360,000); AID 686971, 2013; HT-1080 IDH1 knockdown viability, ATP luminescence, 48 h; Potency, µM (series often up to 46.1 µM), inactives show at the highest dose activity, negative = toxicity, most hits filed as cytotoxic;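 note: potency is the fitted concentration of half-maximal effect; 0% = DMSO wells and -100% = cell-free medium wells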
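Assay cells: HT-1080 with IDH1 knockdown, 750 per well, RPMI/5% FBS. Exposure: 48 h at 37 °C following 2 h pre-incubation. Read: CellTiter-Glo luminescence; fitted concentration-response, curve class assigned.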
* = called active by the depositor; ? = inconclusive; / = not tested or not shown; [ ] = remark or other dose. Unless noted, calls come from the whole dose curve; as a rule, active = well fitted curve in the direction sought with a large enough effect; inconclusive = small, poorly fitted or top-dose-only effect, or another doubt; inactive = no such curve, though single readings can be large; an effect the other way counts as inactive or inconclusive. Unless noted, % is set by controls: 0 for no effect and ±100 for the full control effect.

SMILES	ELG1 DNA repair	DT40 TDP1 no CPT	IL-1B inflam inh	TDP1 cell CPT	HT1080NT lethal	HT1080 IDH1KD tx
COc1cccc(-c2csc(N3CCN(C(=O)NC45CC6CC(CC(C6)C4)C5)CC3)n2)c1	23µM*	13µM*	-10	?	-23%	?
Cc1ccc(C)c(NC(=O)Cn2c(=O)n(Cc3ccc4c(c3)OCO4)c(=O)c3oc4ccccc4c32)c1	/	2.9µM*	/	2.9µM*	/	/
Cc1ccc(C(=O)OCN2C(=O)c3ccccc3C2=O)cc1S(=O)(=O)N1CCOCC1	?	5%	22	-6%	-3%	0%
CCOc1ccccc1C(=O)Nc1cccc(-c2nc3ccccc3s2)c1	/	5.2µM*	/	6.5µM*	/	/
CCC(=O)N1CCc2cc(Br)cc(S(=O)(=O)N3CCCC(C(=O)Nc4ccc(CC)cc4)C3)c21 (stereo not given)	/	?	/	-17%	/	/
COc1ccc(NC(=O)COC(=O)CCNS(=O)(=O)c2ccc(Cl)cc2)cc1	-2%	-2%	-14	-13%	3%	9%
CN(C(=O)COC(=O)c1nn(C)c(=O)c2ccccc12)c1c(N)n(Cc2ccccc2)c(=O)[nH]c1=O	11%	-17%	4	-1%	-1%	7%
COc1cc(-c2nc(-c3ccccn3)no2)cc(OC)c1OC	?	?	?	?	0%	9%
CC(C)Oc1ccc(F)cc1-c1cc(C(=O)NCc2cc(C(F)(F)F)cc(C(F)(F)F)c2)[nH]n1	/	21µM*	?	18µM*	?	?
CCCCn1nnnc1C(c1ccccc1)N1CCN(c2cccc(C(F)(F)F)n2)CC1 (stereo not given)	/	?	-7	?	-9%	-7%
CCn1c(O)c(C=NCc2ccccc2)sc1=S	3%	?	-21	-25%	-1%	0%
CCOC(=O)N1CCC(NS(=O)(=O)c2ccc(C)c(Cl)c2)CC1	16µM*	6.5µM*	34	?	-26%	-26%
Cc1cccc(Nc2cc(=O)n(C)c(=O)[nH]2)c1	-8%	-19%	55	-23%	-1%	1%
Cc1ccc(CNC(=O)C2CCCN(c3nc4c(C)cc(C)cc4s3)C2)cc1 (stereo not given)	/	-18%	/	1%	/	/
CCN(CC)C(=O)c1oc2ccc(S(=O)(=O)N3CC(C)CC(C)C3)cc2c1C (stereo not given)	?	9.2µM*	-7	4.1µM*	?	?
Cc1cc(C)cc(C(=O)N(NC(=O)Nc2ccc(Cl)cc2)C(C)(C)C)c1	7%	?	-30	15µM*	-17%	-23%
CCC(=O)N1CCc2cc(Br)cc(S(=O)(=O)N3CCCC(C(=O)Nc4cccc(F)c4)C3)c21 (stereo not given)	/	18µM*	/	23µM*	/	/
COc1ccc(CN2C(=O)C(C)Nc3ncnc(N4CCc5ccccc5C4)c32)cc1 (stereo not given)	/	4.6µM*	48	4.6µM*	2.1µM*	2.3µM*
CC(C)CCOc1ccc(CO[C@@H]2[C@H]3OC(C)(C)O[C@H]3O[C@@H]2C(O)CO)cc1 (stereo not given in full)	-5%	?	1	?	-7%	-4%
CS(=O)(=O)c1ccc2nc(NC(=O)CCN3C(=O)c4ccccc4C3=O)sc2c1	-7%	-5%	23	12%	1%	0%
C/C(=N\NC(=O)c1ccc(NS(=O)(=O)c2cccs2)cc1)c1ccc(Cl)cc1	15%	23µM*	-5	?	0%	0%
COc1cccc(C2SCC(=O)N2c2ccc(Br)cc2)c1OC (stereo not given)	-1%	?	-18	23µM*	-2%	-2%
Cc1ccc(-n2c(-c3ccccc3)n[nH]c2=S)cc1	-2%	-13%	26	-1%	15%	11%
Nc1cc(-c2ccccc2)nn1S(=O)(=O)c1ccc(F)cc1	?	15µM*	-14	29µM*	?	-7%
CCOC(=O)Nc1cc(N)ncn1	/	-8%	19	3%	14%	24%
SMILES	ELG1 DNA repair	DT40 TDP1 no CPT	IL-1B inflam inh	TDP1 cell CPT	HT1080NT lethal	HT1080 IDH1KD tx
COc1c(C2=CC(=O)N(C)C2=O)c2c(n1C)C(=O)c1ccccc1C2=O	/	0.58µM*	/	0.52µM*	/	/
Cc1ccccc1S(=O)(=O)N1CCN(C)CC1	-11%	0%	-7	13%	9%	7%
C/C(=N\Nc1ccc(S(=O)(=O)N2CCCCC2)cn1)c1ccc(O)cc1	?	15µM*	0	?	-7%	-12%
CCCn1c(=O)c2sccc2n2c(CCCC(=O)Nc3ccc(Oc4ccc(Cl)cc4)cc3)nnc12	/	16µM*	/	16µM*	/	/
O=C(CSc1ncnc2ccccc12)N1CCNC1=O	0%	-29%	-17	8%	3%	-4%
CC(=O)OC1CC[C@@]2(C)C3=CC(=O)[C@]4(C)C(CC5OC6(OCC(C)CC6Br)C(C)C54)C3CC[C@H]2C1 (stereo not given in full)	/	-13%	/	-8%	/	/
CCOc1ccccc1N1CSC2=C(C#N)C(c3c(OC)ccc4ccccc34)CC(=O)N2C1 (stereo not given)	-2%	21µM*	12	?	4%	-7%
CC1CC(=O)N(CC(=O)NCc2ccccc2)c2ccccc2S1(=O)=O (stereo not given)	16%	19%	11	6%	6%	17%
COc1ccc(C(=O)Nc2ccc(C(=O)NCCc3ccc(OC)c(OC)c3)cc2)cc1	9%	-5%	0	3%	-4%	-15%
CN1CCN(c2ccc(NC(=S)NC(=O)c3cccc4ccccc34)cc2)CC1	2%	12µM*	-100*	23µM*	?	-7%
COc1ccc(NC(=O)c2oc3ccc(S(=O)(=O)N(C)C4CCCCC4)cc3c2C)cc1Cl	/	5.8µM*	/	9.2µM*	/	/
Cc1cccc(N2CCN(C(=O)c3ccc4c(c3)NC(=O)C(CSCc3cccc(F)c3)N4)CC2)c1C (stereo not given)	9%	/	/	/	/	/
CC(C)CCNC(=O)c1cc(-c2ccc(Br)s2)nc2ccccc12	/	?	/	15µM*	/	/

Screening data from PubChem BioAssay.
